Results on 8 compounds are retold here after PubChem BioAssay (NCATS).

Values joined by “and” are separate entries in the source; they are usually repeats but may differ in a detail not shown here. Equal entries are not always repeated. Results filed as inconclusive are left out. Active and inactive are the calls of the source. Unless noted, calls follow the shape of the dose curve; as a rule, active = well fitted curve in the direction sought with a large enough effect; inconclusive = small, poorly fitted or top-dose-only effect, or another doubt; inactive = no such curve, though single readings can be large; an effect the other way counts as inactive or inconclusive.

Test [1] is described as follows: Cell Viability - Jurkat (AID 426;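 active = dose-dependent loss of cell ATP signal giving a full or clear fitted curve, ranked by lower potency value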; also: potency is read from the fitted curve at half-maximal effect). The conditions noted are these: qHTS. In outline: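 Cells of the human T-cell leukemia line Jurkat (E6-1) are seeded at 5000 per well, treated with compound across a concentration range for 40 hours at 37 °C, then lysed with CellTiter-Glo; luminescence reports ATP.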
Background: In qHTS, concentration-response curves come from the screen itself.

Test [2] can be described thus: Cell Viability - Hek293 (AID 427;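 active = compounds whose dose-response curve shows a full or clear partial loss of cell viability, called from curve shape rather than a numeric limit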;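 also: potency is read from the fitted curve at half-maximal effect; cells exposed to compound for 40 hours at 37 °C before reading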). To be noted: qHTS. In outline:
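HEK293 cells in complete medium were exposed to compound for 40 hr at 37 °C, then cellular ATP was read by CellTiter-Glo luminescence. Data were normalized to DMSO (basal) and 100 uM tamoxifen (100% inhibition), and AC50 came from Hill fits.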

Test [3] can be described thus: Cell Viability - N2a (AID 540).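 Also: plate controls were DMSO alone for no effect and tamoxifen control for full effect; nearly all actives have a fitted effect of over 45% in size.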 The conditions noted are these: N2a mouse neuroblastoma cell viability; at 92.2 µM (top of the series). Summed up: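 Cytotoxicity was scored as loss of cellular ATP in N2a cells, a mouse neuroblastoma line. Compounds are applied in a qHTS concentration series for 40 hr at 37 °C.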
Test [4] in a line: Cell Viability - H-4-II-E (AID 543). Also: % is scaled to controls: 0 for no effect and ±100 for the full control effect; nearly all actives have a fitted effect of over 35% in size. To be noted: H-4-II-E rat hepatoma viability; series mostly up to 92.2 µM. In outline: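 Cells seeded at 1500 per well and rested 5 hr; compounds added; 40 hr incubation at 37 °C; CellTiter-Glo added, 20 min at room temperature; luminescence read. Hill-equation fits gave AC50.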
The nature of test [5]: Cellular Toxicity (caspase-3) HepG2 (AID 654).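 Also: cells exposed to compound for 16 hours before reading; 0% = DMSO alone and 100% = caspase signal from 100 µM tamoxifen.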 To be noted: HepG2 caspase-3 activation, luminescence, 0% = DMSO only, 100% = tamoxifen; series mostly up to 92.2 µM. Summed up:
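Caspase 3/7 activation in HepG2 is measured as rising luminescence after a 16 hr treatment at 37 °C. Values are scaled between DMSO basal and 100 uM tamoxifen, and AC50 is fitted with the Hill equation.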

A short description of test [6]: Cellular Toxicity (caspase-3) NIH 3T3 (AID 666).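 Also: caspase signal read after 16 h compound exposure; 0% = DMSO basal and 100% = 100 µM tamoxifen stimulation.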 The conditions noted are these: NIH 3T3 caspase-3 activation, apoptosis/toxicity, 0% DMSO, 100% is 100 µM tamoxifen; series mostly up to 92.2 µM. Summed up: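 Cells were plated at 1000 per well and incubated 5 hr at 37°C, then compound was added for 16 hr. Caspase-Glo 3/7 reagent followed for 20 min at room temperature before luminescence was read.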

Test [7] can be described thus: Cell Viability - LYMP1-003 - Assay at 40 hr (AID 964). Also: % is scaled to controls: 0 for no effect and ±100 for the full control effect; nearly all actives have a fitted effect of over 60% in size. The conditions noted are these: LYMP1-003 lymphoblastoid viability; series mostly up to 92.2 µM. Summed up: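 Luminescent ATP signal (CellTiter-Glo) served as the viability read-out after 40 hr compound treatment of human lymphoblastoid LYMP1-003 cells at 37 C. Decreases in ATP were fitted with the Hill equation to give AC50.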

Test [8] in a line: Cell Viability - LYMP2-003 (AID 965).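 Also: cells exposed to compounds for 24 h before reading; 0% = DMSO only and full effect = 92 µM tetraoctylammonium bromide; nearly all actives have a fitted effect of over 50% in size.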 To be noted: LYMP2-003 lymphoblastoid cell viability; series mostly up to 92.2 µM. In outline: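 qHTS, human lymphoblastoid line, 2500 cells/well, complete medium. 24 h drug, 37 C. ATP-based luminescent readout; Hill-fit AC50.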
Test [9] can be described thus: Cell Viability - LYMP2-006 (AID 978).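 Also: cells exposed to compound for 24 hours; % is scaled to controls: 0 for no effect and ±100 for the full control effect; nearly all actives have a fitted effect of over 60% in size.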 The conditions noted are these: LYMP2-006 lymphoblastoid cell viability, qHTS; series mostly up to 92.2 µM. In outline:
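In this cytotoxicity screen, the human lymphoblastoid line grew in complete medium with test compounds for 24 hr at 37 C. Cellular ATP served as the viability signal.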

The nature of test [10]: Cell Viability - LYMP2-008 (AID 980).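 Also: cells exposed to compound for 24 h at 37 °C; % is scaled to controls: 0 for no effect and ±100 for the full control effect; nearly all actives have a fitted effect of over 60% in size.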 The conditions noted are these: LYMP2-008 lymphoblastoid cell viability, qHTS; series mostly up to 92.2 µM. Summed up: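 Cells seeded at 2500/well and rested 5 hr at 37 C; compounds added over a concentration range and incubated 24 hr at 37 C; CellTiter-Glo added, 30 min at room temperature; luminescence read and AC50 fitted with Hill model.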

Test [11] in a line: Cell Viability - LYMP2-026 (AID 989).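 Also: cells exposed to compound for 24 h at 37 °C; % is scaled to controls: 0 for no effect and ±100 for the full control effect; nearly all actives have a fitted effect of over 50% in size.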 The conditions noted are these: LYMP2-026 lymphoblastoid cell viability, qHTS; series mostly up to 92.2 µM. In outline:
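Cells are seeded at 2500 per well and held 5 hr at 37 C. Compounds are added in concentration series for 24 hr, then CellTiter-Glo reagent is applied and luminescence read.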

Test [12] in a line: Cell Viability - LYMP1-002 - Assay at 24 hr (AID 993). Also: % is scaled to controls: 0 for no effect and ±100 for the full control effect. To be noted: LYMP1-002 lymphoblastoid cells viability; series mostly up to 92.2 µM. In outline: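 Acute toxicity is measured as concentration-dependent loss of cellular ATP in a human lymphoblastoid line (Coriell LYMP1-002) after 24 h treatment in complete medium. ATP is quantified by luciferase luminescence and AC50 derived by Hill modelling.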

Test [13] in a line: Cell Viability - LYMP1-002 - Assay at 40 hr (AID 994).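 Also: 0% = DMSO only and full inhibition = 92 µM tetraoctylammonium bromide; nearly all actives have a fitted effect of over 60% in size.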 The conditions noted are these: LYMP1-002 lymphoblastoid cell viability; series mostly up to 92.2 µM. In outline: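 Cells are plated at 2500 per well and rested 5 hr at 37 C. Compounds are added and incubated 40 hr at 37 C. CellTiter-Glo reagent is added for 30 min at room temperature before luminescence is read.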
Test [14] in a line: qHTS assay for small molecule agonists of retinoid X receptor alpha signaling (AID 588544). To be noted: HEK293T RXRa-UAS-bla, beta-lactamase reporter, 18 h; 530 nm emission.
Test [15] in a line: qHTS assay for small molecule disruptors of the mitochondrial membrane potential - 5 hr assay (AID 651755; calls by dose curve; also: % is scaled to controls: 0 for no effect and ±100 for the full control effect; nearly all actives have a fitted effect of over 40% in size). To be noted: JC-1-type ratio dye; series mostly up to 92.2 µM. Summed up: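 Read-out: ratiometric Mito-MPS fluorescence, green monomer (ex 490/em 535) vs red mitochondrial aggregate (ex 540/em 590). HepG2 cells treated 5 hr at 37C before 30 min dye loading.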
Test [16] addresses Tumor necrosis factor (Homo sapiens) (UniProt P01375). The test is described as follows: qHTS assay to identify small molecules that stimulate Tumor Necrosis Factor-alpha (TNF-alpha) secretion (AID 651757; active = well fitted curve in the direction sought with a large enough effect in the signal ratio; the % refers to the signal ratio; also: 0% is about no effect). The conditions noted are these: Human cells, HTRF 665/615 ratio; series mostly up to 92.2 µM. In outline:
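Human monocytic THP-1 cells are plated, treated with compound and held at 37 C for 17 hrs. Labeled anti-TNF-alpha antibody mixture is then added; after 3 hr at room temperature, TR-FRET signal reports secreted TNF-alpha.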

Test [17] deals with Peroxisome proliferator-activated receptor alpha (Homo sapiens) (UniProt Q07869). The test is described as follows: qHTS assay for small molecule agonists of the peroxisome proliferator-activated receptor alpha (PPARalpha) signaling pathway (AID 651778). Also: % of control where 0% means no effect. The conditions noted are these: PathHunter PPARalpha complementation, chemiluminescence, 6 h; stronger effect = higher value. In outline:
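Enzyme-fragment complementation assay in which ligand-bound PPARalpha translocates and forms an active enzyme that generates chemiluminescence. Cells were plated overnight, exposed to compound for 6 hr at 37 C, and then given detection reagent for 60 min at room temperature.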

Test [18] can be described thus: qHTS assay for small molecule agonists of the antioxidant response element (ARE) signaling pathway measured by Nrf2-dependant transcriptional activity (AID 720636; active = well fitted curve in the direction sought with a large enough effect in the repeat runs; an effect the other way counts as inactive or inconclusive; also: % of control where 0% means no effect). The conditions noted are these: ARE-luc HepG2, Nrf2 luciferase reporter, 16 h; series mostly up to 92.4 µM. In outline: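 Cells: ARE-luc HepG2 with Nrf2-responsive luciferase. Medium contained 1% dialyzed FBS. Compound exposure lasted 16 hr at 37 C and 5% CO2, followed by ONE-Glo luciferase detection.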

The nature of test [19]: MultiTox-Fluor Cytotoxicity Assay - LYMP1-002 - Live Cells (AID 955).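 Also: cells exposed to compound for 16 hours; % is scaled to controls: 0 for no effect and ±100 for the full control effect.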 To be noted: LYMP1-002 lymphoblastoid live-cell protease fluorescence viability; series mostly up to 46.1 µM. In outline: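 Cells were seeded at 2500 per well and incubated 5 hr. Compounds were then added for 16 hr at 37 C, followed by MultiTox-Fluor reagent for 60 min at room temperature and fluorescence reading of viable-cell protease signal.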

The nature of test [20]: MultiTox-Fluor Cytotoxicity Assay - LYMP1-003 - Live Cells (AID 962).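 Also: cells exposed to compound for 16 hours at 37 °C; 0% = DMSO only and full loss = 92 µM tetraoctylammonium bromide; cytotoxic hits lower the live-cell protease signal.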 To be noted: LYMP1-003 lymphoblastoid cells, MultiTox-Fluor live-cell protease fluorescence; series mostly up to 92.2 µM. In outline:
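Acute cytotoxicity is scored as a drop in live-cell protease activity in human lymphoblastoid LYMP1-003 cells after 16 hr compound exposure at 37 C. AC50 values come from Hill-equation modelling of concentration-response data.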

Chain of Tumor necrosis factor (Homo sapiens) (P01375 whole entry, looked up): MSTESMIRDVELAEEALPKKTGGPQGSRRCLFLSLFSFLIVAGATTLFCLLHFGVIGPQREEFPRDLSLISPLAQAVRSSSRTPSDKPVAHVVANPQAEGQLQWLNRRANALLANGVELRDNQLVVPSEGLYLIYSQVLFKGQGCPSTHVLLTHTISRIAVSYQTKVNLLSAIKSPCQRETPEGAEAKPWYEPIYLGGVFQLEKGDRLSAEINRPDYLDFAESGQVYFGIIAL
Chain of Peroxisome proliferator-activated receptor alpha (Homo sapiens) (Q07869 whole entry, looked up, the tested form may be a part): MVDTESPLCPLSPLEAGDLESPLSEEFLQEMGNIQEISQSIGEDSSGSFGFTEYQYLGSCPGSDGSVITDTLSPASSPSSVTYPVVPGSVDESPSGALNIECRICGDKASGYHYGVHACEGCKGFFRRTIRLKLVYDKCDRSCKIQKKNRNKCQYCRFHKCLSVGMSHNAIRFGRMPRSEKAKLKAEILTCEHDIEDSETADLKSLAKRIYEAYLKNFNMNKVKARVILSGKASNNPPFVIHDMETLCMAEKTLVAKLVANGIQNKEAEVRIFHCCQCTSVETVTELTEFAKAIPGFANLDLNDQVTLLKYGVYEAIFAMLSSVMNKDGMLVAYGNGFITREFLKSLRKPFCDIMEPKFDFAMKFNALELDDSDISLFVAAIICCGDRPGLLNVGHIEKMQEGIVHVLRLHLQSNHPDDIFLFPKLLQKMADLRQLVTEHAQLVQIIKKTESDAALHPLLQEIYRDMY

Turning to `[O-][Br+2]([O-])O`, the Potency in [1] and in test [2] was > 92 µM (inactive) throughout. Also, the activity change, negative = cytotoxicity in test [3] is -3.27% (inactive) and 7.55% (inactive). Moreover, the Potency result in test [4], in test [7], in [8], in test [9], in test [10] and in test [11] was “inactive” in each case. The Potency result in test [12], in test [13] and in test [15] was “inactive” each time. Besides, the compound was classed as inactive in [5], in test [6], in test [16] and in test [18]. In addition, the max response in test [14] is 8.99% and 2.4%; in [17], 8.01% (inactive) and -0.25% (inactive).

Consider `ClC(Cl)=C(Cl)Cl`, for which the Potency in [1] and in [2] was > 92 µM (inactive) in each case. The activity change, negative = cytotoxicity in test [3] is -8.38% (inactive) and -0.61% (inactive). Besides, the Potency entry in [4], in [20], in [7], in test [8], in test [9] and in test [10] was “inactive” each time. Besides, the Potency entry in [11], in test [12], in [13] and in test [15] was “inactive” throughout. The result in [5], in [6], in test [19], in test [16] and in test [18] was inactive. The max response in test [14] is 4.54% and -3.27%; in [17], -0.144% (inactive) and -2.45% (inactive).

For `C=CC(N)=O`, the Potency in test [1] and in test [2] was > 92 µM (inactive) in each case. For the same compound, the activity change, negative = cytotoxicity in test [3] was 1.31% (inactive) and 7.69% (inactive). The Potency entry in [4], in test [20], in test [7], in test [8], in [9] and in test [10] was “inactive” each time. Also, the Potency entry in test [11], in test [12], in [13] and in test [15] was “inactive” in each case. Besides, the result in test [5], in [6], in test [19], in [16] and in [18] was inactive. For the same compound, the max response in test [14] is -5.65% and -3.81%.

Regarding `O=C(Cl)C(Cl)(Cl)Cl`, the Potency in test [1] and in [2] was > 92 µM (inactive) in each case. The activity change, negative = cytotoxicity in test [3] was 4.93% (inactive). Besides, the Potency entry in [4], in test [20], in [7], in [8], in test [9] and in [10] was “inactive” throughout. The Potency entry in test [11], in [12], in test [13] and in test [15] was “inactive” throughout. Also, the result in test [5], in test [6], in test [19], in [16] and in [18] was inactive. For the same compound, the max response in test [14] is 2.41%; in test [17], -1.02% (inactive).

For `CC(O)CCl` (configuration not stated), the Potency in test [1] and in [2] was > 92 µM (inactive) throughout. Besides, in [3], the activity change, negative = cytotoxicity was 5.86% (inactive). In addition, the Potency result in [4], in [20], in [7], in test [8], in [9] and in [10] was “inactive” in each case. Moreover, the Potency result in test [11], in test [12], in test [13] and in test [15] was “inactive” throughout. Also, the compound was called inactive in test [5], in test [6], in [19], in [16] and in [18]. Besides, the max response is -11.9% and -9.91% in test [14]; -0.405% (inactive) and -1.63% (inactive) in [17].

In the case of `O=[N+]([O-])c1ccc(Cl)c(Cl)c1`, the Potency in [1] and in test [2] was > 92 µM (inactive) each time. Besides, in test [3], the activity change, negative = cytotoxicity is -3.37% (inactive). Further, the Potency entry in test [4], in test [20], in test [7], in [8], in test [9] and in [10] was “inactive” in each case. For the same compound, the Potency entry in test [11], in test [12], in test [13] and in test [15] was “inactive” throughout. In addition, the outcome in test [5], in [6], in [19], in [16] and in test [18] was inactive. The results for the max response in [14] and in [17] were 1.86% and -3.39% (inactive), respectively.

Turning to `COc1ccc(N)cc1`, the Potency in test [1] and in test [2] was > 92 µM (inactive) each time. Also, the activity change, negative = cytotoxicity in test [3] was -29.2% (inactive) and -31.3% (inactive). Besides, the Potency result in test [4], in [20], in test [7], in test [8], in test [9] and in [10] was “inactive” in each case. For the same compound, the Potency entry in [11], in test [12], in [13] and in test [15] was “inactive” throughout. Further, the result in test [5], in test [6], in test [19], in test [16] and in [18] was inactive. The max response in [14] was 14.8% and 16.7%; in [17] it was -0.77% (inactive) and -1.08% (inactive).

For the compound `CCCCCCCC(=O)Cl`, the Potency in [1] and in test [2] was > 92 µM (inactive) each time. The activity change, negative = cytotoxicity in test [3] was 1.92% (inactive). For the same compound, the Potency result in [4], in test [20], in test [7], in [8], in test [9] and in test [10] was “inactive” throughout. Besides, the Potency result in [11], in test [12], in test [13] and in test [15] was “inactive” throughout. Besides, the compound was classed as inactive in test [5], in [6], in test [19], in [16] and in test [18]. Besides, the max response in [14] is 12.8%; in [17], 1.85% (inactive).
